# Assay results as given in PubChem BioAssay AID1626 (SRMLSC, 2009).
# The whole screen tested about 220,000 compounds, of which about 2,000 (0.91%) were called active. About 2% were inconclusive and are not listed. These entries were drawn from the full list. Measured potencies and affinities stand elsewhere. A number with no mark means an inactive call. No stated cut-off is given here; in the data, inconclusive means inhibition above about 80% without an active follow-up result; inactive means below that; test concentration not stated here.
# Test: M. tuberculosis H37Rv growth inhibitors, H37Rv strain (AID 1626);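 further: bacteria incubated seven days before Alamar blue readout; 0% = bacteria only wells and 100% = bacteria with antibiotic wells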
# Conditions: hits give high values, concentration not given here
row,SMILES,inhibition [%]
1,O=C(O)c1cccc(S(=O)(=O)Nc2ccccc2N2CCOCC2)c1,-1.57
2,Cc1cccc(C(=O)O/N=C(\N)Cc2ccc([N+](=O)[O-])cc2)c1,7.62
3,COc1ccccc1C1(CCN=Cc2ccc(N(C)C)cc2)CCOC(C)(C)C1 (stereo not given),2.7
4,CCC(=O)/C=C1\Sc2ccc(OC)cc2N1CCO,-14.1
5,CCC(/C=C1\Sc2ccc(OC)cc2N1CC)=C\c1sc2ccc(OC)cc2[n+]1CCCS(=O)(=O)[O-],0.61
6,O=C(NC1CCS(=O)(=O)C1)C1C2CC3CC(C2)CC1C3 (stereo not given),0.76
7,O=C1CCCC(=O)C1Sc1ccc(Cl)cc1,3.4
8,CC1(C)OC(c2ccccc2)=C/C(=C/C=Nc2ccccc2)O1,-2.83
9,COc1ccc(N=C/C=C2\C=C(c3ccccc3)OC(C)(C)O2)cc1,76.4
10,C1CSC2(N1)C1CC3CC2CC(C1)C31NCCS1 (stereo not given),-4.53
11,Cc1cc(C)cc(NC(=O)c2ccccc2CC[N+](=O)[O-])c1,58.2
12,O=C(NCCCN1CCN(CCCNC(=O)c2ccc(F)cc2)CC1)c1ccc(F)cc1,-9.24
13,CC(C)(C)c1ccc(C(=O)NCCN2CCCC2)cc1,-0.48
14,CCOC(=O)c1ccc(NC(=O)NCCc2ccccc2OC)cc1,5.79
15,CCN(CC)C(=O)c1c(C)[nH]c(=S)c(C#N)c1-c1ccco1,-4.78
16,Brc1ccc(-c2cn3ccccc3n2)cc1,-4.5
17,Brc1ccc(-c2cn3cccnc3n2)cc1,-1.72
18,O=C1CCC(=O)N1CNc1cccnc1,-9.49
19,O=C1C2=C(CCCC2)C(=O)N1CNc1ccccc1,-13.7
20,CCn1c(=S)sc2c(=O)n(-c3ccccc3)c(=S)[nH]c21,-1.81
21,COc1ccc(C(=O)N2CCN(c3ccccc3OC)CC2)cc1,0.49
22,O=C(O)/C=C/c1ccc(S(=O)(=O)NCc2cccnc2)cc1,-0.59
23,CN(CC(O)COC(c1ccccc1)c1ccccc1)C1CCCCC1 (stereo not given),5.91
24,CC1CCCC(NC(=O)CSc2ccc(F)cc2)C1C (stereo not given),-2.7
25,Cc1ccc(C)c(Oc2cc(NC(=O)CCCn3nc(C)c([N+](=O)[O-])c3C)cc([N+](=O)[O-])c2)c1,5.87
26,Cc1nn(CCCC(=O)Nc2cc(Oc3ccccc3)cc([N+](=O)[O-])c2)c(C)c1[N+](=O)[O-],4.46
27,Cc1cc([N+](=O)[O-])nn1CCCC(=O)Nc1cc(Oc2ccccc2)cc([N+](=O)[O-])c1,33.1
28,Cc1c(Cl)c([N+](=O)[O-])nn1CCCC(=O)Nc1cccc(Cl)c1,-0.67
29,Cc1ccccc1Oc1cc(NC(=O)CCCn2nc(C)c([N+](=O)[O-])c2C)cc([N+](=O)[O-])c1,4.71
30,Cc1cc([N+](=O)[O-])nn1CCCC(=O)Nc1cc(Oc2ccc(F)cc2)cc([N+](=O)[O-])c1,76
